The text below walks through data of PubChem BioAssay.

Calls of active or inactive are those of the source. Unless noted, how the calls were made is not given here.

The nature of assay [1]: HepG2 liver cancer cell viability effects, profiling panel, resazurin fluorescence, 24 h, PK04 Diversity Set (AID 1172). Further: test concentration not given here. Conditions: higher = more signal. In general terms: The colour change of resazurin is a common sign of viable cells or microbes.
A short description of assay [2]: basal S. cerevisiae growth modulation, no modifier, primary screen, OD600, strain BY4716, 24 h, basal condition (AID 1173). The settings on record: OD600, 24 h, higher = more signal, called active from +8 up or from −8 down.
A short description of assay [3]: MM1S myeloma cell viability, profiling panel, resazurin fluorescence, basal, 24 h, PK04 Diversity Set (AID 1174).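 Further: MM1S multiple myeloma cell line; test concentration not given here.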 Conditions: higher = more signal, called active from +8 up or from −8 down.
The target in assay [4] is Dihydroorotate dehydrogenase (quinone), mitochondrial (Plasmodium falciparum (isolate 3D7)) (UniProt Q08210). Nature of the assay: PfDHODH enzyme inhibitors, primary screen, biochemical, C-terminal His tag, absorbance 600 nm (AID 1175).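 Further: recombinant parasite enzyme with a five histidine tag at its C terminus; test concentration not given here.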 Conditions: DCIP absorbance 600 nm, higher = more signal, called active from +8 up or from −8 down.
Assay [5] in a line: P. aeruginosa biofilm formation inhibitors, primary screen, strain PAO1, LB-PBS medium, absorbance 600 nm (AID 1176). Further: test concentration not given here. Conditions: P. aeruginosa PAO1 growth/biofilm, A600, 12 h; higher = more signal.
The nature of assay [6]: S. cerevisiae RM11-1a growth modifiers, primary screen, strain RM11-1a, OD600, basal, 24 h (AID 1177).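 Further: cultures grown under basal conditions with no added stressor; test concentration not given here.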 The settings on record: OD600, 24 h, higher = more signal, called active from +8 up or from −8 down.
A short description of assay [7]: E. coli acrAB mutant growth effects, primary screen, E. coli filamentation inducers, strain DRC39, OD650, 24 h (AID 1178).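 Further: growth measured as culture turbidity by optical density at 650 nm; test concentration not given here.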 The settings on record: higher = more signal, called active from +8 up or from −8 down.
Assay [8] is described as follows: E. coli acrAB mutant growth effects, primary screen, E. coli filamentation inducers, strain DRC39, OD650, 48 h (AID 1179).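 Further: screen aims at cell division blockers that make cells filament.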 Conditions: E. coli DRC39 delta-acrAB growth, higher = more signal, called active from +8 up or from −8 down.
Assay [9] can be described thus: RPMI8226 myeloma cell viability, profiling panel, resazurin fluorescence, basal, 24 h, PK04 Diversity Set (AID 1180).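 Further: RPMI8826 multiple myeloma cell line at 5000 cells per well; test concentration not given here.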 The settings on record: higher = more signal.
For assay [10], the target named is E3 ubiquitin-protein ligase XIAP (Homo sapiens) (UniProt P98170). Nature of the assay: XIAP binders, primary screen, biophysical, small-molecule microarray, fluorescence 635 nm (AID 1181).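 Further: score merges 667 nm emission and signal to noise over triplicate slides.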 The settings on record: small-molecule microarray binding, higher = more signal.
Chain of E3 ubiquitin-protein ligase XIAP (Homo sapiens) (P98170 whole entry, looked up): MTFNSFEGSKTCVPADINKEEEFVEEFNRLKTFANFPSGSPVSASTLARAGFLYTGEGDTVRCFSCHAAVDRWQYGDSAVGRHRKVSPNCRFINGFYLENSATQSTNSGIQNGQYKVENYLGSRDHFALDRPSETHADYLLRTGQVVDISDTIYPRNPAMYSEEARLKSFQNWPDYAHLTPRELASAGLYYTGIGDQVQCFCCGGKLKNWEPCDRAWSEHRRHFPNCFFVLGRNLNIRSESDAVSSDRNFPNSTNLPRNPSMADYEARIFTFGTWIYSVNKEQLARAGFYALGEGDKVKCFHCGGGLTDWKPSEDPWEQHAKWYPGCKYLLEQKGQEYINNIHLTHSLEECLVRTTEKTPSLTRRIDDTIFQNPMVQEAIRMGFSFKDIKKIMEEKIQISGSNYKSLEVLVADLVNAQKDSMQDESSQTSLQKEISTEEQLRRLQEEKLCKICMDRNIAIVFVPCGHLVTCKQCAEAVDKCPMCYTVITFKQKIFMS

Chain of Dihydroorotate dehydrogenase (quinone), mitochondrial (Plasmodium falciparum (isolate 3D7)) (Q08210 whole entry, looked up): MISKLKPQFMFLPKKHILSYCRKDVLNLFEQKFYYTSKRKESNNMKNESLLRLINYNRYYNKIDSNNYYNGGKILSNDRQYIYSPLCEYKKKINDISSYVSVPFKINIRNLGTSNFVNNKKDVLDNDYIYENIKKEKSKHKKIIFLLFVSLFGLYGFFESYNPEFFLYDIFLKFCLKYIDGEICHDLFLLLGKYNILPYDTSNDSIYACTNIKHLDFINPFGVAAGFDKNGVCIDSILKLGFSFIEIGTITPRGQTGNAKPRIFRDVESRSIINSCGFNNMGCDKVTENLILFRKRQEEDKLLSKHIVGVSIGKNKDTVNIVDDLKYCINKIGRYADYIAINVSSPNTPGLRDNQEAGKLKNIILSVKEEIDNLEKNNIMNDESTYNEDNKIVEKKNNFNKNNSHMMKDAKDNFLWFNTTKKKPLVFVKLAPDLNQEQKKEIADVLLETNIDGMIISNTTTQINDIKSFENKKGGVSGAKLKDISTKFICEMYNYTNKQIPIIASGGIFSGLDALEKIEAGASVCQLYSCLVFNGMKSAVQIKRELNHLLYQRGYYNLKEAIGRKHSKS

With `[N-]=[N+]=NCc1ccccc1[C@@H]1OC(c2ccc(OCCCO)cc2)=N[C@]1(CCS(=O)(=O)c1ccccc1)C(=O)N1CCOCC1`, the z-score in assay [1] is -0.0512; in [2] it was -0.26 (inactive); in assay [3], 0.543 (inactive); in assay [5], 0.19 (inactive); in assay [6] it was 0.821 (inactive); in assay [7], 2.84 (inactive). The z-score in assay [8] was 0.753 (inactive); in assay [9], 1.05. Besides, the composite z-score in [4] was -4.67 (inactive); in [10], 0.0512.

For the compound `O=C(NC1CC1)[C@@H]1c2ccccc2C(=O)N(C2Cc3ccccc3C2)[C@H]1c1ccc(CO)cc1`, the z-score was 0.21 in [1]; -0.009 (inactive) in assay [2]; 0.475 (inactive) in assay [3]; 0.196 (inactive) in assay [5]; 0.397 (inactive) in [6]; 0.223 (inactive) in assay [7]. Further, the z-score was 0.722 (inactive) in [8] and 0.543 in assay [9]. Besides, the composite z-score in [4] was -0.0711 (inactive); in [10] it was -0.0044.

For `CCCCCN1CC=CC23O[C@@H]4C=CCOC(=O)[C@@H]4[C@H]2C(=O)N(C(C)CO)[C@@H]3C1=O` (stereo not given in full), the z-score was 0.0677 in [1]; -0.738 (inactive) in assay [2]; -0.278 (inactive) in assay [3]; 0.77 (inactive) in assay [5]; -1.16 (inactive) in assay [6]; -0.232 (inactive) in [7]. Besides, the z-score in assay [8] was -0.443 (inactive); in [9], 0.003. The composite z-score in [4] was -0.478 (inactive); in assay [10], -0.269.

As for `CC=CC(O)C1C=CC2C(=O)N(C)C(=O)C2N1N(c1ccccc1)c1ccccc1` (stereo not given), the z-score in assay [1] is 0.0376; in assay [2] it was 0.554 (inactive); in assay [3] it was -0.505 (inactive); in assay [5], -0.531 (inactive); in assay [6] it was 0.823 (inactive); in assay [7], -1.15 (inactive). Moreover, the z-score in [8] was -0.321 (inactive); in assay [9], -0.905. The composite z-score in assay [4] was 1.13 (inactive); in assay [10], 0.0116.

As for `CN(C)CCCC[C@@H]1NC(=O)[C@H]2C[C@@H](C(=O)NCCCCCN)[C@@H](c3cccc(OCCO)c3)N2C1=O`, the z-score in assay [1] was 0.306; in assay [2], -0.7 (inactive); in assay [3], 0.606 (inactive); in [5], 0.118 (inactive); in assay [6], -0.629 (inactive); in assay [7], 0.139 (inactive). In addition, the z-score in [8] is -0.386 (inactive); in assay [9], 0.932. In addition, the composite z-score in assay [4] was -0.997 (inactive); in assay [10] it was 0.0101.

As for `O=C1C2C=CC(C(O)c3ccc(-c4ccccc4)s3)N(Nc3ccccc3)C2C(=O)N1c1ccccc1` (stereo not given), the z-score in assay [1] was 0.809; in [2] it was -2.18 (inactive); in assay [3], -0.171 (inactive); in assay [5] it was 0.282 (inactive); in assay [6], 0.119 (inactive); in assay [7], -0.172 (inactive). Besides, the values for the z-score in [8] and in assay [9] were 0.7 (inactive) and 0.428, respectively. Further, the composite z-score in [4] was 0.569 (inactive); in assay [10], 0.59.

`O[C@@H](Cc1ccccc1)[C@@H](/C=C/C1CC1)NCc1cccc(Cl)c1`: the z-score is -0.891 in assay [1]; -9.37 (active) in [2]; -1.22 (inactive) in assay [3]; -0.344 (inactive) in [5]; -1.15 (inactive) in assay [6]; 0.451 (inactive) in [7]. In addition, the results for the z-score in [8] and in [9] were -0.957 (inactive) and -1.18, respectively. Further, the composite z-score is -0.316 (inactive) in [4] and -0.175 in [10].

Consider `CC(C)C(=C=CC[C@H](O)c1ccc(CO)o1)CCO`, for which the z-score is -0.0202 in assay [1]; -1.56 (inactive) in [2]; -0.159 (inactive) in [3]; 0.0356 (inactive) in assay [5]; -0.132 (inactive) in [6]; -0.706 (inactive) in [7]. Further, the z-score in assay [8] is -0.741 (inactive); in [9], 0.152. The composite z-score in assay [4] is -2.12 (inactive); in assay [10], 0.102.

Take `COc1cc2c(cc1O)C(c1cccs1)N(Cc1ccc([N+](=O)[O-])o1)CC2` (stereo not given): the z-score is -0.302 in assay [1]; -2.05 (inactive) in [2]; 0.278 (inactive) in assay [3]; 0.723 (inactive) in assay [5]; -1.14 (inactive) in assay [6]; -0.107 (inactive) in assay [7]. The z-score is 1.19 (inactive) in [8] and -0.182 in assay [9]. The composite z-score in assay [4] is -4.93 (inactive); in assay [10], -0.102.

For the compound `COc1ccc([Si](C)(C)[C@H]2[C@H](CCn3cc([C@H](O)c4ccccc4)nn3)O[C@@]3(C(=O)N(C)c4ccccc43)[C@@H]2C)cc1`, the z-score in assay [1] is 0.894; in assay [2], 0.0785 (inactive); in assay [3], -0.722 (inactive); in assay [5] it was 0.92 (inactive); in assay [6], 1.01 (inactive); in assay [7], 0.445 (inactive). The z-score in assay [8] is 0.416 (inactive); in assay [9] it was -0.568. In addition, the composite z-score is -0.778 (inactive) in assay [4] and 0.393 in assay [10].

With `C#CCN1[C@H](/C=C/C2CC2)[C@H](Cc2ccccc2)OC(=O)[C@@H]1Cc1ccccc1`, the z-score in assay [1] was 0.512; in assay [2], 0.169 (inactive); in [3] it was 0.214 (inactive); in assay [5], -0.283 (inactive); in assay [6], 0.0319 (inactive); in [7], -0.463 (inactive). Also, the z-score was -0.144 (inactive) in [8] and 0.454 in assay [9]. For the same compound, the composite z-score was -0.627 (inactive) in [4] and 0.0853 in [10].

As for `C#CCNCc1ccccc1`, the z-score in [1] was -0.0158; in assay [2] it was -1.11 (inactive); in [3] it was 0.642 (inactive); in [5], -0.677 (inactive); in [6], -0.389 (inactive); in [7], -0.758 (inactive). For the same compound, the values for the z-score in [8] and in assay [9] were -0.624 (inactive) and 0.353, respectively. Also, the composite z-score in [4] is -0.631 (inactive); in [10] it was -0.0848.

`CCCC(=O)N(CCc1c[nH]c2ccccc12)[C@@H]1CC(C(=O)NCCO)=C[C@H](Oc2c(I)cc(CO)cc2OC)[C@H]1O`: the z-score in assay [1] is 0.627; in assay [2], -1.22 (inactive); in [3], -0.176 (inactive); in [5], 0.789 (inactive); in [6] it was 0.152 (inactive); in assay [7], 0.336 (inactive). The z-score was 0.582 (inactive) in assay [8] and 0.114 in assay [9]. The values for the composite z-score in assay [4] and in [10] were 0.0595 (inactive) and -0.222, respectively.
